Measured values from PubChem BioAssay (NCATS).
Results filed as inconclusive are left out. The source made the active and inactive calls. Calls follow the shape of the dose curve; as a rule, active = well fitted curve in the direction sought with a large enough effect; inconclusive = small, poorly fitted or top-dose-only effect, or another doubt; inactive = no such curve, though single readings can be large; an effect the other way counts as inactive or inconclusive.

How the values were obtained:
[1] = biological target: Cellular tumor antigen p53 (Homo sapiens) (UniProt P04637); experiment: Primary qHTS for small molecule compounds that upregulate eGFP-tagged delta133p53alpha (in N-terminal) cells. (AID 2060322); conditions: NCI-H358 eGFP-delta133p53alpha fluorescence, 24 h; activation: stronger effect = higher value;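 also: series mostly up to about 56 µM; 0% = DMSO vehicle and 100% = reference activator; nearly all actives have a fitted effect of over 75% in size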
Chain of Cellular tumor antigen p53 (Homo sapiens) (P04637 whole entry, looked up): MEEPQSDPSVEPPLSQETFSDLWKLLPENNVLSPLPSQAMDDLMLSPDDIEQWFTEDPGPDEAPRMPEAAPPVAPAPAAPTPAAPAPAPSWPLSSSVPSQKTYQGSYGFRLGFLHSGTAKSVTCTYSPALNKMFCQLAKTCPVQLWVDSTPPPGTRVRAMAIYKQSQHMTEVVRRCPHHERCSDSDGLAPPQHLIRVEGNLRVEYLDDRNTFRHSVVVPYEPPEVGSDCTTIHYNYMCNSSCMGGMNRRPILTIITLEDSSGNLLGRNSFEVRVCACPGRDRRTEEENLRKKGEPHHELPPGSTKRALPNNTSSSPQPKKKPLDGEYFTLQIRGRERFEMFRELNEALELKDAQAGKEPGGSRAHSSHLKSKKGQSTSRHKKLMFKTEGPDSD
In short: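 NCI-H358 cells pre-induced 24 h with 10 ng/ml doxycycline to express N-terminal eGFP-delta133p53alpha, then dosed 24 h at 37C without doxycycline; fixed, Hoechst-stained, GFP intensity by laser scanning cytometry, normalized to DMSO (0%) and 57.5 uM 5-azacytidine (100%).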

[2] = biological target: Aldehyde dehydrogenase, mitochondrial (Homo sapiens) (UniProt P05091); experiment: qHTS for Inhibitors of the Aldehyde Dehydrogenase Family (ALDH2) Primary screen (AID 2061308);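 also: plate controls were vehicle for no effect and reference inhibitor for full effect; nearly all actives have a fitted effect of over 55% in size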
[3] = biological target: Retinaldehyde dehydrogenase 3 (Homo sapiens) (UniProt P47895); experiment: qHTS for Inhibitors of the Aldehyde Dehydrogenase Family (ALDH1A3) Validation screen (AID 2061312); also: nearly all actives have a fitted effect of over 45% in size; also: potency is read from the fitted curve at half-maximal effect
[4] = biological target: Retinaldehyde dehydrogenase 3 (Homo sapiens) (UniProt P47895); experiment: qHTS for Inhibitors of the Aldehyde Dehydrogenase Family (ALDH1A3) Primary screen (AID 2061315);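 also: plate controls were DMSO vehicle for no effect and reference inhibitor for full effect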

Cc1ccc(C(=O)C(C)CN2CCCCC2)cc1 (stereo not given)
inactive: activation [1] -2.39% | Potency [2] | Potency [3] | Potency [4]

CCn1c(=O)n([C@H]2CCCN(c3nccc(-c4cc5ccccc5o4)n3)C2)c2ccccc21
inactive: activation [1] -7.16% | Potency [2] | Potency [3] | Potency [4]

Cc1nnc(-c2ccc(-c3ccc(C(=O)Nc4ccc(O)c(N5CCN(C)CC5)c4)cc3)c(C)c2)o1
inactive: activation [1] -0.477% | Potency [2] | Potency [3]

Cc1cc(C)nc(SCC(=O)Nc2ncc(Cc3cccc4ccccc34)s2)n1
inactive: activation [1] -8.11% | Potency [2] | Potency [3] | Potency [4]

CCc1ccc(-c2nc(CSCC(=O)NCCc3ccccc3)c(C)o2)cc1
inactive: activation [1] -12.9% | Potency [2] | Potency [3] | Potency [4]

COc1ccccc1Oc1ccc(N(Cc2cccnc2)S(=O)(=O)CC(F)(F)F)cc1
inactive: activation [1] -6.21% | Potency [2] | Potency [3] | Potency [4]

CO[C@@H]1[C@@H](O[C@H]2O[C@@H](C)[C@H](O[C@@H]3C[C@](C)(O)[C@H](O)[C@@H](C)O3)[C@@H](N(C)C)[C@@H]2O)[C@@H](CC=O)C[C@@H](C)[C@@H](O[C@H]2CC[C@H](N(C)C)[C@H](C)O2)/C=C/C=C/C[C@@H](C)OC(=O)C[C@H]1O
inactive: activation [1] -1.43% | Potency [2] | Potency [3] | Potency [4]

COc1ccc(C2(CNC(=O)c3ccc(NC(=O)c4ccco4)cc3)CCOCC2)cc1
inactive: activation [1] 5.25% | Potency [2] | Potency [3] | Potency [4]

COC(=O)c1ccc2c(c1)[nH]c1ncnc(NCCCN3CCCCC3)c12
active: Potency [3] 31.6 µM
inactive: activation [1] 0.477% | Potency [2] | Potency [4]
